Records with an inconclusive call do not appear. Calls of active or inactive are those of the source. Calls follow the shape of the dose curve; as a rule, active = well fitted inhibition curve with a large enough effect; inconclusive = small, poorly fitted or top-dose-only effect; inactive = no such curve, though single readings can be large or run the other way.
Assay: InCell qHTS Assay for Inhibitors of the mTORC1 Signaling Pathway in MEF (Tsc2-/-, p53-/-) Cells: Hit Validation;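 also: phospho-S6 Ser235/236 signal normalized to propidium iodide cell count per well; nearly all actives have a fitted effect of over 75% in size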
Conditions: phospho-rpS6 immunofluorescence, 24 h; activity change, negative = inhibition: at 38.3 µM (top of the series)
Potency is read from the fitted curve at half-maximal effect.

SMILES | Potency | activity change, negative = inhibition [%]
CCC(C)S(=O)(=O)c1oc(-c2cccs2)nc1S(=O)(=O)c1ccccc1 (stereo unspecified) | 1170 nM (active) | –
CCc1ccccc1NC(=O)CSCc1cnn(-c2ccccc2)c1-n1cccc1 | – | -100
CCCCOc1ccc(Cn2c(=O)sc3ccccc32)cc1 | – | -100
Cc1ccc(CN2C(=O)c3ccccc3Sc3ccc(C(=O)NCCCN4CCOCC4)cc32)cc1 | – | -100
CCOc1ccc(/C=C/c2nc(C#N)c(NCc3ccccc3)o2)cc1 | – | -100
Cc1ccc(Nc2nnc(-c3ccc(C)c(S(=O)(=O)N4CCOCC4)c3)c3ccccc23)c(C)c1 | – | -100
CCOC(=O)C1CCN(C(=O)CSc2c3c(nc4ccc(Cl)cc24)CCCC3)CC1 | – | -100
COC(=O)c1ccc(NC(=O)c2nc(-c3ccc(Cl)cc3)n3c2CCCCC3)cc1 | – | -100
COc1cc(OC)cc(C(=O)NCCc2csc(-c3cccc(C)c3)n2)c1 | – | 1.72
O=C(c1ccc(CS(=O)c2ccccc2Cl)o1)N1CCN(c2cccc(Cl)c2)CC1 (stereo unspecified) | – | -100
C=C(C)CSc1nc(-c2ccccc2)cc(-c2ccc(OC)cc2)c1C#N | – | -100
Cc1ccc(C)c(CN2C(=O)C(=O)c3ccccc32)c1 | – | -100
CCS(=O)(=O)c1ncc(Cl)c(C(=O)NCc2ccc(OC)cc2)n1 | 4650 nM (active) | –
Cc1ccc(S(=O)(=O)c2nnn3c2nc(NCc2cccs2)c2sccc23)cc1 | – | -100
COc1cc(C)ccc1OCCn1c(-c2ccc(Cl)cc2)nc2ccccc2c1=O | – | -100
COc1ccc2cc(CNc3ccccc3)c(=O)n(CC(=O)Nc3ccc(C)cc3C)c2c1 | – | -13.3

Reference: PubChem BioAssay AID651791 (National Center for Advancing Translational Sciences (NCATS), 2012)
